# In the library only some 2.6% were active in any assay of this set; here they are far more common.
# CRFBP-R2 agonist: agonists of human CRF-binding protein/CRF-R2 receptor complex | HEK293 CRF-R2/CRF-BP, calcium dye fluorescence (FLIPR); percent of saturating CRF peptide response | activation, % at 13.2 µM | actives 0.46% (n = 350,000);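 active = activation of at least 50%, plus an integration ratio under a set limit after plate pattern correction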;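 note: plate controls were neutral control wells without compound for no effect and CRF at EC100 for full effect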
# IDE act: activators of human insulin-degrading enzyme in cells; P14735; HEK cells, FAbeta-B cleavage, fluorescence polarization; 0% vehicle, 100% cell-free pure enzyme wells; activation, % at 5.96 µM; actives 0.073% (n = 340,000);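 active = activation above the mean of all tested compounds plus 3 SD, set per screening campaign, cut at about 17% in these data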
# TPT1 inh: inhibitors of Candida albicans tRNA 2'-phosphotransferase TPT1. AID 1962. actives 0.81% (n = 300,000). inhibition, % at 5 µM. recombinant caTPT1, FP RNA substrate dephosphorylation;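 active = inhibition above the mean of all tested compounds plus 3 SD, set per screening campaign, cut at about 24% in these data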;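 note: plate controls were DMSO alone for no effect and ferristatin control at 100 nM for full effect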
# CRFBP-R2 block: CRF-BP/CRF-R2 complex antagonism; AID 588475; actives 0.59% (n = 350,000); HEK293 CRF-R2/CRF-BP, CRF-induced calcium fluorescence; inhibition, % at 11.8 µM;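 active = inhibition of the ligand-induced calcium signal above about 50% at the single tested concentration, limit read from the data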
# IDE cell inh: inhibits human insulin-degrading enzyme in HEK cells. FAbetaB cleavage, fluorescence polarization. inhibition, % at 5.59 µM. AID 434962. actives 0.41% (n = 320,000);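 active = percent inhibition above the average of all tested compounds plus 3 SD, set per screening campaign, cut at about 16% in these data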;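 note: IDE supplied by intact live HEK cells; FP after avidin binding of uncleaved biotin substrate so inhibition keeps polarization high; 0% = DMSO wells and 100% = 60 µM reference IDE inhibitor Ii1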
# Myeloid diff MLP: myeloid differentiation induction; actives 1% (n = 360,000); calls only at 10 µM; ER-HoxA9 myeloid progenitors, lysozyme-GFP differentiation, flow cytometry;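 active = normalized GFP-positive differentiation at or above the plate's own cutoff, the solvent-only control mean plus 3 SD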;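 note: cells exposed to compound for four days before flow analysis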
# Myeloid diff CP1: myeloid differentiation induction; shares compounds with Myeloid diff MLP; ER-HoxA9 myeloid progenitors, GFP/Mac1 double-positive flow; calls only; actives 2% (n = 2,300);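 active = share of green or green-and-red cells above 9 and 9% in run 1 or 4 and 3% in run 2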
# GFP autofluor: compound fluorescence in myeloid differentiation counter-screen | shares compounds with Myeloid diff MLP | ER-HoxA9 myeloid progenitors, no estrogen, GFP autofluorescence flow cytometry; vehicle wells 0%, positive control 100% | fluorescence response, % (concentration not given with the values) | actives 7.4% (n = 2,300);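 active = over 5% cells positive for green fluorescent reporter, or over 2% positive for both it and APC stain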;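 note: range taken on the double positive population between DMSO and positive control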
# An asterisk follows results filed as active; i = inactive; nt = not tested or not shown; + = active, no number.
SMILES,CRFBP-R2 agonist,IDE act,TPT1 inh,CRFBP-R2 block,IDE cell inh,Myeloid diff MLP,Myeloid diff CP1,GFP autofluor
Cn1c(C(=O)NCCN2CCc3ccccc3C2)cc2c(=O)n(C)c3ccccc3c21,0,5,-8,10,-2,i,nt,nt
CC1CCCN(c2sc(S(C)(=O)=O)nc2S(=O)(=O)c2ccc(Cl)cc2)C1 (stereo not given),1,7,-2,-6,2,i,nt,nt
O=C(O)CCC1C(=O)NC(=O)CC1c1ccccc1 (stereo not given),nt,nt,nt,nt,nt,i,nt,nt
C=CCNC(=O)c1ccc(N(CC=C)S(C)(=O)=O)cc1,0,5,-3,6,8,+,i,0
COc1ccc(S(=O)(=O)N2CCCN(Cc3cccc(F)c3)CC2)cc1,-1,3,0,0,5,i,i,1
CCCN(CC(=O)Nc1cc(Cl)ccc1Cl)C(=O)c1ccccn1,-2,1,nt,-12,-5,i,nt,nt
CCCCNC(=O)CCc1nc2cccnc2n1Cc1ccccc1,-4,-1,-1,8,0,+,i,0
Cc1ccc(C)c(N=Nc2nc3ccccc3n2C)c1,-3,1,-3,1,7,+,i,0
Cc1cccc(NC(=O)CSc2nc(=O)n(CCCN3CCOCC3)c3c2CCCC3)c1,-2,2,3,7,4,+,i,0
CCOC(=O)/C=C1\SCC(=O)N1CC(=O)NC12CC3CC(CC(C3)C1)C2,-1,2,-1,6,-7,+,i,0
O=Cc1ccc(OCCOc2ccc([N+](=O)[O-])cc2)cc1,0,0,-5,10,0,i,nt,nt
CCN1C(=O)/C(=C/N(C)c2ccccc2)OC1=S,0,4,10,-7,-4,i,nt,nt
CCOc1ccccc1N(CC(=O)N1CCCCCC1)S(=O)(=O)c1ccc(C)cc1,31,3,nt,-30,nt,i,nt,nt
CC[C@]12c3[nH]c4ccc(Cl)cc4c3CCN1C(=O)[C@@H](CC(=O)NCCc1ccccn1)C[C@@H]2C(=O)N1CCN(C(=O)C2CC2)CC1,-1,0,nt,2,nt,i,i,0
N#Cc1cc(C(=O)c2cc(Br)ccc2O)cn(C2CCCCC2)c1=O,24,-9,7,13,5,i,nt,nt
S=C(NC1CC1)NC1CCCc2ccccc21 (stereo not given),-2,-2,-1,2,-6,i,i,0
CC(=O)Nc1ccc(SCC(=O)c2c(N)n(Cc3ccccc3)c(=O)n(C)c2=O)cc1,-2,5,1,-8,2,i,nt,nt
COc1ccc(-c2nn3c(-c4cccc(C)c4)nnc3s2)cc1OC,-1,4,1,4,-3,i,i,0
O=C(NC(=S)Nc1ccccc1O)c1cncc(Br)c1,5,3,15,-30,-5,i,i,10*
CCOc1ccc(CN2C(=O)c3ccccc3C2=O)cc1C(=O)NC1CC(C)(C)NC(C)(C)C1,0,-1,nt,-7,-1,i,i,98*
CCOc1ccccc1N(CC(=O)N1CCC(C)CC1)S(=O)(=O)c1ccc(C)cc1,0,-2,2,-8,9,i,nt,nt
CCCOc1ccc2[nH]cc(C(=O)O)c(=O)c2c1,0,1,1,-14,1,i,i,0
CCOC(=O)c1ccc(NC(=O)c2nc[nH]c2C(=O)N2CCN(c3ccccc3)CC2)cc1,-1,-3,-4,9,-10,i,nt,nt
O=C(/C=C\c1ccc2c(c1)OCO2)Nc1c2c(nn1-c1ccc(Cl)cc1)CSC2,4,-5,0,5,-1,i,i,0
COC(=O)/C=C1/S/C(=N/NC(=O)c2ccc(OC)cc2)NC1=O,-1,-2,-4,-3,0,i,nt,nt
SMILES,CRFBP-R2 agonist,IDE act,TPT1 inh,CRFBP-R2 block,IDE cell inh,Myeloid diff MLP,Myeloid diff CP1,GFP autofluor
O=C(N/N=C/c1ccc(N2CCOCC2)cc1)c1ccc(NS(=O)(=O)c2cccs2)cc1,1,3,2,1,-2,i,nt,nt
CCOc1ccc(-n2c(C)c3c(C)nnc(C)c3c2C)cc1,1,nt,nt,7,nt,i,i,42*
COc1ccc(S(=O)(=O)N(C)C[C@@H]2Oc3cc(C#CC4CCCCC4)ccc3S(=O)(=O)N([C@@H](C)CO)C[C@@H]2C)cc1,6,nt,nt,-21,nt,i,i,0
Cc1c(C(=O)N2CCC(C)CC2)oc2ccc3c(c12)C(O)CC1(CCCCC1)O3 (stereo not given),1,4,-4,-22,-5,+,i,1
CC1=C(C(=O)OCc2ccc3c(c2)OCO3)C(c2ccc(F)cc2)NC(=O)N1 (stereo not given),-4,-10,-3,-16,1,+,i,0
Cc1cccc(N2CCN(C(=O)c3cn(C)c(=O)c4c3c3ccccc3n4C)CC2)c1C,0,-6,-2,-51,1,i,nt,nt
CN1C(=O)C2(OCC(C)([N+](=O)[O-])CO2)c2ccccc21 (stereo not given),-4,3,1,23,-7,nt,nt,nt
N=c1cc(C2(O)CCCCC2)n2c(nc3ccccc32)s1,-1,0,3,-8,1,i,nt,nt
CC(C)(C)c1ccc(CCC2OCC(C[N+]3(C)CCOCC3)O2)cc1 (stereo not given),-2,nt,-1,10,2,i,nt,nt
Nc1nc(-c2c[nH]c3ccccc23)cs1,0,-5,7,-6,-7,i,nt,nt
COc1cccc(C=C2Cc3ccccc3C2=O)c1,nt,nt,nt,nt,nt,i,nt,nt
COc1ccc(S(=O)(=O)N[C@@H](Cc2ccc(Cl)cc2)C(=O)N2CC[C@@]3(O)CCCC[C@H]3C2)cc1,-2,7,1,-1,7,i,i,0
CC(=O)Nc1ccc(N=NN2CCOCC2)cc1,1,0,-1,-32,1,i,i,0
COc1ccc(CCNC(=O)c2c(O)c3ccccc3[nH]c2=O)cc1OC,0,2,nt,-19,nt,nt,nt,nt
CC(=O)Oc1ccc(Cn2cnc3cc4ccccc4cc32)cc1,0,2,-4,1,6,i,i,0
C[C@H]1CN([C@@H](C)CO)C(=O)c2cc(Br)cnc2O[C@@H]1CN(C)C(=O)C1CCC1,4,nt,nt,-7,nt,i,nt,nt
